# From PubChem
# PostGolgi ctrl: growth inhibition of yeast control strain, primary screen, counter-screen for post-Golgi transport modulator project; efflux-deficient yeast background strain, growth absorbance A615, 16 h; inhibition, % at 10 µM; 98,000 tested, 5% active; AID 738, 2007
# CYP2C9 inhib: blockers of cytochrome P450 2C9 activity – biochemical, luminescence, ADME assay, primary screen; P11712; CYP2C9 Supersomes, luciferin-H conversion; inhibition, % at 5 µM; 96,000 tested, 20% active;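 active = blocking of liver enzyme CYP2C9 beyond about 50% at 5 µM, limit read from the data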
# Target sequence (P11712 whole entry, looked up): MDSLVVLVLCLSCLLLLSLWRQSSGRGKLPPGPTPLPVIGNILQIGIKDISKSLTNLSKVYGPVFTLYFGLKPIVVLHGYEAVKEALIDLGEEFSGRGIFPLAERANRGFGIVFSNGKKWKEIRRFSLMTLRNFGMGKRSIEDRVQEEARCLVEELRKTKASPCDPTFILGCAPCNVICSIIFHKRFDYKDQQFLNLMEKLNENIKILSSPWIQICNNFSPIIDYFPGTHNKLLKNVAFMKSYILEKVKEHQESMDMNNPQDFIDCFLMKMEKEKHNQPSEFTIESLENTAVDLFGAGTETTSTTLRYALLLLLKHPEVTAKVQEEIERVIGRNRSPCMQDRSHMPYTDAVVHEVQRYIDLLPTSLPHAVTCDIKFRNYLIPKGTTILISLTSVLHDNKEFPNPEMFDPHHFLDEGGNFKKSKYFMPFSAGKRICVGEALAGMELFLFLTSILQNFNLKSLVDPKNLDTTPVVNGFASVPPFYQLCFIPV
# CYP2C19 act: human CYP2C19 activators, primary screen, biochemical, luminescence; activation factor at 5 µM; 96,000 tested, under 10 active; Cytochrome P450 2C19 (Homo sapiens), P33261; recombinant CYP2C19, luciferin-H EGE luminescence; active compounds read high; 0 = fully inhibited enzyme, 1 = untreated enzyme;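 active = activation factor of at least 2 at 5 µM in the primary screen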;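 also: 0 = wells with 2.5 mM tranylcypromine and 1 = vehicle-only wells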
# CYP2C9 activ: human CYP2C9 activators, primary screen, biochemical, luminescence. 96,000 tested, 1.4% active. Cytochrome P450 2C9 (Homo sapiens), P11712. recombinant CYP2C9, luciferin-H conversion; active compounds read high; factor 1 = untreated enzyme, 0 = blocked. AID 1024, 2008. activation factor at 5 µM;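 active = activation factor of 2 or more for CYP2C9 at a 5 µM dose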;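 also: 0 = sulfaphenazole-blocked wells and 1 = vehicle-only wells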
# PostGolgi yeast: phenotypic screen on post-Golgi transport, primary screen; post-Golgi transport phenotypic cell assay; 98,000 tested, 0.9% active; AID 739, 2007; inhibition, % at 10 µM;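 also: yeast cells grown in 1536-well plates; yeast grown about 18 h at 30C before absorbance read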
# CYP2C19 inh: blockers of cytochrome P450 2C19 activity – biochemical, luminescence, ADME assay, primary screen | 96,000 tested, 21% active | inhibition, % at 5 µM | CYP2C19 Supersomes, luciferin-H EGE luminescence, 30 min | AID 778, 2007 | P33261;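 active = CYP2C19 inhibition above a set limit at 5 µM in the primary screen, cut at about 50% in these data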;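 also: plate controls were negative control wells for no effect and 2.5 mM tranylcypromine positive control for full effect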
# The depositor's hits bear a star; . = not tested or not shown. Sampled rows, rich in hits. Any-hit rate of the full collection: about 32%. Rule as the data show it, unless noted: active = inhibition above about 30%; inactive = the rest.
SMILES,PostGolgi ctrl,CYP2C9 inhib,CYP2C19 act,CYP2C9 activ,PostGolgi yeast,CYP2C19 inh
O=S(=O)(c1ccc(OCC(O)CN2CCc3ccccc3C2)cc1)N1CCOCC1 (configuration not stated),-1.4,9.2,1,0.9,-0.2,-3.1
Cc1ccc(C)c(Cn2c(=O)n(CCC(=O)NCc3ccco3)c(=O)c3sccc32)c1,7.7,9.4,1.1,0.9,6.1,-5.0
CCOC(=O)N1CCN(C(=O)CSCc2nc(-c3ccccc3F)oc2C)CC1,7.9,31.8,0.6,0.7,-3.8,38.5
CCOC(=O)C(=O)/C(=C\N(C)C)c1onc(-c2c(F)cccc2Cl)c1C(=O)OC,5.5,57.8*,0.5,0.4,17.6,48.3
CN1CCN(C(=O)c2ccc(C3SCC(=O)N3Cc3ccco3)cc2)CC1 (configuration not stated),8.6,-0.3,0.9,1,-0.8,6.0
CCOC(=O)N1CCN(S(=O)(=O)c2ccc3c(c2)CCN3C(=O)CC)CC1,-5.0,26.7,0.8,0.7,-9.0,20.5
COc1ccc(-c2cc3nc4n(c(=O)c3s2)CCC4)cc1,24.6,51.1*,0.3,0.5,-0.3,70.1*
Cc1ccc(C(C)C)c(OCCNC(=O)c2cncc(Br)c2)c1,15.4,63.1*,0.3,0.4,3.2,71.8*
c1ccc(Cc2nnc3sc(-c4ccccn4)nn23)cc1,-0.6,63.4*,0.1,0.4,4.0,92.5*
CC1CCN(c2ccccc2NC(=O)c2ccc(N3CCOCC3)c([N+](=O)[O-])c2)CC1,-3.2,21.2,0.8,0.8,-7.0,19.2
COc1ccc(/C(O)=C2/C(=O)C(=O)N(CCN3CCOCC3)C2c2ccccn2)cc1 (configuration not stated),-1.5,-6.1,1,1.1,-5.3,-3.0
Cc1ccc(C(=O)CC2SC(N)=NC2=O)cc1 (configuration not stated),0.9,-17.1,0.9,1.2,-11.7,8.6
COC(=O)C1=NN(c2ccc(C)cc2)C2(S1)SC(C(C)=O)=C(C)N2c1ccccc1 (configuration not stated),18.7,59.2*,0.4,0.4,6.7,58.1*
COc1ccc(C(c2nnnn2C2CCCC2)N2CCC(C)CC2)cc1 (configuration not stated),16.1,69.1*,0.2,0.3,-0.2,82.0*
CCCOc1ccc(CCN2CCC(=O)NC2=O)cc1C,11.7,23.0,0.8,0.8,6.0,23.5
c1ccc(Cc2nnc3sc(-c4ccncc4)nn23)cc1,1.1,51.6*,0,0.5,4.8,96.2*
Cc1cccc(Nc2nc(N)nc(CSc3nccn3C)n2)c1,5.4,11.7,0.9,0.9,-34.0,11.9
CCC(C)NC(=O)C1CCN(S(=O)(=O)c2cccc3cccnc23)CC1 (configuration not stated),-3.4,-216.9,0.7,3.2*,1.5,29.0
CCN(Cc1ccccc1)CC(O)COc1ccccc1 (configuration not stated),-4.8,12.1,0.6,0.9,4.0,44.0
O=C(O)CC1NC(=S)N(c2ccccc2)C1=O (configuration not stated),15.0,-12.8,1.1,1.1,-2.0,-6.9
O=C(c1cc2ccccc2o1)c1nc2c(n1O)CCCCC2,15.6,21.3,1.1,0.8,-6.5,-9.9
COc1ccc(S(=O)(=O)N(C)CC(=O)Nc2ccccc2SC)cc1,-3.8,-6.6,0,1.1,4.6,98.0*
CCCCCCCC(=O)N/N=C/c1ccc(Br)cc1,13.3,17.6,0.2,0.8,-1.1,75.4*
CC(=O)Oc1cc2oc(=O)c3c(c2cc1Cl)CCC3,14.1,-5.1,1.1,1.1,-5.2,-12.3
Cc1cc(CCN2CCC(=O)NC2=O)ccc1OC(C)C,0.3,7.4,0.5,0.9,-8.2,51.2*
SMILES,PostGolgi ctrl,CYP2C9 inhib,CYP2C19 act,CYP2C9 activ,PostGolgi yeast,CYP2C19 inh
COc1cccc(NC(=O)C(=O)N/N=C/c2cc(C)n(-c3ccc(Cl)c(Cl)c3)c2C)c1,-7.1,30.2,0.4,0.7,-1.6,57.1*
COC(=O)c1cccc(OC(N)=O)c1,-3.2,-24.6,0.8,1.2,0.2,17.9
Cc1ccc(N2CC(C(=O)NCc3ccc4c(c3)OCO4)CC2=O)cc1C (configuration not stated),13.1,-123.5,0.9,2.2*,-2.7,8.2
CC1Cc2ccccc2N1C(=O)C1CCCN(S(=O)(=O)c2cccc3cccnc23)C1 (configuration not stated),29.4,26.8,0.2,0.7,-4.0,78.3*
CCCCn1c(SCC(=O)Nc2cc(C)on2)nc2ccccc2c1=O,-5.3,9.7,0.8,0.9,7.4,18.1
Cc1ccc(/C=N/N2C(=S)SC(C)(C)C2N(O)C(=O)Nc2ccc([N+](=O)[O-])cc2)cc1 (configuration not stated),8.8,30.4,0.8,0.7,1.2,23.3
O=C(Nc1ccccc1)OCN1C(=O)c2ccccc2C1=O,3.3,-27.1,0.8,1.3,2.5,21.4
COc1cc(C(C(=O)NC(C)(C)C)N(C(=O)CNC(=O)c2cccs2)c2ccc(C(C)C)cc2)cc(OC)c1OC (configuration not stated),13.8,19.9,0.7,0.8,4.7,33.2
NC(=O)NCCC1=CCCCC1,2.1,5.3,1,0.9,-6.2,-1.2
CCCCNC(=O)c1ccc(NS(=O)(=O)c2ccccc2)cc1,1.5,93.4*,0.7,0.1,2.0,34.7
O=C(Cn1c(=O)oc2ccccc21)NC(=O)NCc1ccco1,13.9,29.0,0.3,0.7,-3.1,65.3*
COc1ccc2c(c1)CCc1c(C(=O)NCCCn3ccnc3)noc1-2,0.0,68.7*,0.2,0.3,2.3,81.9*
CNC(=O)CN(C)S(=O)(=O)c1ccc(OC)c(Cl)c1,6.8,-63.3,0.6,1.6,-9.3,40.2
COc1ccc(S(=O)(=O)Nc2ccccc2C(=O)OC2CCCN(C)C2)cc1OC (configuration not stated),-0.8,-60.2,0.3,1.6,3.8,65.9*
O=C1N=C(N2CCOCC2)S/C1=C1\C(=O)N(Cc2ccccc2)c2ccc(Br)cc21,.,61.6*,0.7,0.4,.,30.1
CC(=O)N1CCCc2cc(S(=O)(=O)N3CCc4ccccc4C3)ccc21,12.2,-4.3,0.3,1,-3.2,74.4*
CC(C(=O)N1c2ccccc2Sc2ccccc21)n1nnc(-c2cccs2)n1 (configuration not stated),31.8*,82.8*,0.5,0.2,5.5,50.7*
CCOC(=O)c1nnn(CC(=O)Nc2cccc(Cl)c2C)c1C(=O)OCC,12.2,67.2*,0.1,0.3,-7.7,93.6*
O=C(N/N=C/c1ccc(F)cc1)c1cc(-c2ccco2)nc2ccccc12,5.5,7.2,1,0.9,-10.7,-1.8
